An excerpt weighted towards active compounds, which were near 2.3% of everything screened.
M1 PAM: potentiates human M1 receptor response to acetylcholine; P11229; CHO-K1 hM1, Fluo-8 calcium fluorescence, ACh EC20; 0% = ACh EC20, 100% = maximal ACh; activation, % at 3 µM; hit rate 0.088% among 360,000; AID 588819; in the data active means activation above about 19%, passing the limit was not always enough
Target sequence (P11229 whole entry, looked up): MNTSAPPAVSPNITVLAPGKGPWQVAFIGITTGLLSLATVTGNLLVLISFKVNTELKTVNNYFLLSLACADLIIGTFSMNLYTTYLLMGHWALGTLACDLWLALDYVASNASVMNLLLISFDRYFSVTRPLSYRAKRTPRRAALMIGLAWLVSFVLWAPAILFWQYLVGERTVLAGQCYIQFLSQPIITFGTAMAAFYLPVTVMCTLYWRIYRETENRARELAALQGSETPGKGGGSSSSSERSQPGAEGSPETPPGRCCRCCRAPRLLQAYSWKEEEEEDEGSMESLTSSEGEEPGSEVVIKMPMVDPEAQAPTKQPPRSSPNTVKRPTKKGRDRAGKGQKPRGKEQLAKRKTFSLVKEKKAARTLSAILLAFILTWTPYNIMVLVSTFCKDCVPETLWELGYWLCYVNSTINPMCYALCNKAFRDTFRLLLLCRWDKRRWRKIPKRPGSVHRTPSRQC
M1 PAM parental: nonselective activator or artifact in parental CHO-K1 calcium assay. hit rate 0.02% among 360,000. activation, % at 3 µM. ATP EC20, Fluo-8 calcium fluorescence; 0% at ATP EC20, 100% at ATP max;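 active means activation above the run cutoff, the mean activation of all test compounds plus 3 SD, cut at about 40% in these data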;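 further: peak over basal fluorescence ratio in a 140 s read after ATP addition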
CHO-K1 Ca antag: nonselective inhibitor or artifact in parental CHO-K1 cells; inhibition, % at 3 µM; ATP-induced calcium, Fluo-8 fluorescence; hit rate 0.6% among 360,000;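 active means inhibition above a per-plate cutoff, the plate's mean sample inhibition plus 3 SD, cut at about 24% in these data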;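 further: 0% = DMSO plus EC80 ATP and 100% = DMSO alone without ATP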
CHRM1 antagonist: human CHRM1 antagonism; CHO-K1 hM1, Fluo-8 calcium fluorescence, ACh EC80 antagonist; inhibition, % at 3 µM; hit rate 1.3% among 360,000; AID 588852;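 active means percent inhibition above its own plate's cutoff, namely the mean of that plate's compound wells plus 3 SD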;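 further: peak over basal fluorescence ratio during 140 s after agonist addition; 0% = ACh EC80 plus DMSO and 100% = DMSO alone without agonist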
CHO-K1 Ca ag: M1 agonist counterscreen hit in parental CHO-K1 cells | Fluo-8 calcium fluorescence; scaled to maximal ATP response, vehicle zero | activation, % at 3 µM | hit rate 0.48% among 360,000 | AID 602248; in the data active means activation above about 15%;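 further: untransfected CHO-K1 host cells lacking M1 receptor as counterscreen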
CHRM1 agonist: activates human CHRM1 receptor; activation, % at 3 µM; P11229; CHO-K1 hM1, Fluo-8 calcium fluorescence, agonist mode; 0% DMSO, 100% acetylcholine EC100; hit rate 0.33% among 360,000;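 active means activation above the run's mean compound activation plus 3 SD, cut at about 16% in these data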;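 further: peak over basal fluorescence ratio within a 140 s kinetic read after compound addition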
Active calls of the source: *.

SMILES | M1 PAM | M1 PAM parental | CHO-K1 Ca antag | CHRM1 antagonist | CHO-K1 Ca ag | CHRM1 agonist
COc1ccc(Cc2nnc(NC(=O)c3ccc(C)cc3)s2)cc1OC | 4 | 2 | -11 | -8 | 0 | -3
COc1ccc(C(=O)C2=NN(C(C)=O)CC2c2ccco2)cc1 (stereo not given) | -2 | -10 | -6 | 9 | 4 | -5
COc1cccc(Oc2coc3c(CN4CCOCC4)c(O)ccc3c2=O)c1 | -4 | -2 | 28* | 21 | 0 | -6
Cc1ccc(S(=O)(=O)N(C)CC(=O)Oc2ccc(-c3nnco3)cc2)cc1 | 8 | 5 | -1 | -18 | 1 | -1
CCOC(=O)N1CCN(c2ncnc3c2[nH]c2ccc(OC)cc23)CC1 | 9 | -2 | 4 | 4 | 1 | 2
C=Cn1cc[n+](CC(=O)c2ccc(-c3ccccc3)cc2)c1 | -7 | 10 | -5 | -2 | 0 | -9
N#C/C(=C\c1ccc(N2CCOCC2)o1)C(=O)NCCc1ccccc1 | -17 | -7 | 15 | 9 | 23* | 21*
Cc1cccc(-n2ncc3c2CCCC3NC(=O)CCc2cccnc2)c1C (stereo not given) | 11 | 15 | -15 | -1 | 7 | 0
CC(C)C[C@H]1CNC(=S)N1CC1CCN(CCCCc2ccccc2)CC1 | -30 | -7 | -1 | 52* | 0 | -11
Clc1cccc2sc(-c3nnc(-c4ccccc4)o3)c(Cl)c12 | -2 | -7 | 26* | 4 | 0 | -3
CC1CCN(CCOc2ccc(C(=O)c3ccccc3)cc2)CC1 | -29 | 15 | -7 | 64* | 1 | -9
CN1C(=O)/C(=C/c2ccccc2OCc2cccc(F)c2)N(C)C1=S | -22 | 23 | -10 | 100* | 1 | -5
CCCOc1ccc(C(=O)NNC(=S)NC(=O)c2ccco2)cc1 | -18 | -28 | 21 | 17 | 60* | 67*
Cc1ccccc1Nc1nc(N)nc(COC(=O)c2ccc(O)cc2)n1 | 12 | 26 | -4 | -6 | 7 | 19*
Cc1ccccc1-n1c(SCC(=O)N2CCOCC2)nc(O)c(Cc2ccccc2)c1=O | 9 | -6 | -14 | -8 | 0 | -2
NS(=O)(=O)c1ccc(NC(=O)/C=C/c2cn(-c3ccccc3)nc2-c2cccc(Cl)c2)cc1 | 10 | -5 | -4 | -12 | 0 | -5
O=C(NCCc1ccccc1)c1ccc2c(c1)S(=O)(=O)N=C1CCCCCN12 | 6 | -8 | -8 | -9 | 1 | -6
COCCCN1C(=O)C(CC(=O)NCCc2ccccn2)CC(C(=O)N2CCOCC2)=C1C (stereo not given) | 10 | 8 | -7 | -12 | 1 | 2
CCSc1nsc(NC(=O)Nc2ccccc2F)n1 | -12 | -7 | 6 | 22 | 14 | 4
OC(c1cc(-c2ccc(C(F)(F)F)cc2)nc(C(F)(F)F)c1)C1CCCCN1 (stereo not given) | 15 | 15 | 14 | 6 | 18* | 16*
FC(F)Oc1ccc(NC(=S)NC2CCSc3ccccc32)cc1 (stereo not given) | -24 | -4 | 20 | 87* | 15 | 0
CC(C)N1CCN(c2ccncc2S(=O)(=O)N2CCOCC2)CC1 | -20 | 16 | -9 | 48* | 0 | -6
COc1ccc(/C=C/c2nc(-c3ccccc3)cc(=O)[nH]2)cc1 | 10 | 7 | 0 | -8 | 1 | 0
Cc1ccc(C)c(OCCC(=O)OCC(=O)NCCNC(=O)COC(=O)CCOc2cc(C)ccc2C)c1 | -18 | -16 | 27* | 47* | 15 | 3
CCN1CCN(CCCNC(=O)c2ccc3c(c2)NC(=O)c2ccccc2S3)CC1 | -19 | 14 | -8 | 15 | 1 | -14
SMILES | M1 PAM | M1 PAM parental | CHO-K1 Ca antag | CHRM1 antagonist | CHO-K1 Ca ag | CHRM1 agonist
Cc1ccc(S(=O)(=O)CC2CSc3nc4ccccc4n32)cc1 (stereo not given) | -15 | -11 | 28* | 20 | 11 | 1
Oc1ccc2ccccc2c1CN1CCN(C/C=C/c2ccccc2)CC1 | -30 | 15 | -4 | 77* | 0 | -7
CCN1CCN(c2ccc(NC(=O)c3ccc4c(c3)OCO4)cc2)CC1 | -8 | 17 | -7 | 0 | 0 | -7
CCCNC(=O)c1nnsc1S(=O)(=O)c1ccc(Cl)cc1 | -20 | 7 | 0 | 96* | 0 | -6
Cc1ccccc1NC(=O)c1ccc(C)c(S(=O)(=O)NCc2cccnc2)c1 | 10 | 6 | -5 | -6 | 5 | 22*
CCOC(=O)/C(CCC[N+](C)(CC)CC)=N\O | -26 | 6 | 0 | 91* | 0 | -12
CC1(C(=O)NS(=O)(=O)c2ccccc2)CCN1C(=O)CC1CC1 (stereo not given) | 4 | 16 | -21 | -14 | 1 | -1
O=C(COC(=O)c1c[nH]c2ccccc12)Nc1ccc(F)cc1 | 2 | 6 | -9 | 0 | 2 | -2
CCCN(CCC)CCCNC(=O)c1cc2c(=O)[nH]c3ccccc3c2s1 | -9 | 9 | -2 | 15 | 0 | -9
CN(Cc1ccc(OC(F)F)cc1)C(=O)c1ccc(S(=O)(=O)N(C)c2ccccc2)cc1 | -13 | -18 | -5 | 21 | 5 | -3
CC(=O)Nc1ccc(Nc2c3c4c(cccc4n(C)c2=O)C(=O)c2ccccc2-3)cc1 | 2 | 18 | -6 | 0 | 2 | -4
CC1(C)C2CCC(C2)C1(C)NC(=O)C[N+](C)(C)C (stereo not given) | 11 | 1 | -7 | -4 | 23* | 5
O=C(NCc1cccc(Cl)c1)c1cc(COc2ccc3ncccc3c2)on1 | -10 | -2 | 7 | 28 | 12 | -3
C(=NN=C(NN=Cc1cccs1)NN=Cc1cccs1)c1cccs1 | 4 | 6 | 5 | -6 | 0 | -5
Cc1ccc([N+](=O)[O-])c(OCCN2CCCCCC2)c1 | -1 | 20 | 1 | -2 | 16* | -10
O=C(COC(=O)Cn1ccc(=O)[nH]c1=O)Nc1ccc(F)cc1 | 8 | 14 | -17 | -23 | 1 | 0
Cn1nc(C(F)(F)F)c(/C=N/OC(=O)c2ccccc2Cl)c1SCc1ccccc1Cl | -28 | 20 | -14 | 33* | 2 | -7
CN(C)c1nc(-c2ccccc2)nnc1C(F)(F)F | 6 | 17 | -1 | -19 | 0 | -6
Cc1ccc(S(=O)(=O)N2CCOCC2)cc1NC(=O)COC(=O)CCOc1ccc(C(C)(C)C)cc1 | -9 | -2 | -2 | 8 | 16* | 1
COc1ccc(-c2cc(C(F)(F)F)nc(SCC(=O)Nc3cc(C)on3)n2)cc1OC | 9 | -6 | 25* | -10 | 0 | 0

Screening data as filed in PubChem.
